Laboratory results published in PubChem BioAssay (EPA / NIEHS).
Inconclusive results are not listed. Calls of active or inactive are those of the source. How the source made its calls, unless noted: active means hit-call score of the fitted dose curve at least 0.9, where 1 is the maximum; inconclusive means response in the unintended direction; inactive means score below 0.9.

Columns and labels:
[1] = system: frog Estrogen Receptor (ER), gene 398734; test: ATG_frER1_XSP2: Attagene TRANS-FACTORIAL Multi-Species (XSP2) HepG2 Assay for frog Estrogen Receptor (ER) (AID 2283821);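 further: hits raise reporter mRNA above DMSO baseline so potency means agonist or activator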
In short: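 Gain-of-signal mRNA reporter assay, HepG2 human liver cells, 24 h dosing; transcripts read by fluorescent RT-PCR fragment analysis, DMSO as negative control.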

[2] = system: frog Estrogen Receptor (ER2), gene 100174814; test: ATG_frER2_XSP2: Attagene TRANS-FACTORIAL Multi-Species (XSP2) HepG2 Assay for frog Estrogen Receptor (ER2) (AID 2283828)
In short: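 Induction of reporter mRNA, baseline set by DMSO, is the endpoint. The panel was run in transfected HepG2 cells over 24 h, with 3 nM 6-alpha-fluorotestosterone and 1.5 nM norgestrel present to stimulate androgen receptor.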

[3] = system: turtle Thyroid Hormone Receptor, alpha (TRa), gene 101949057; test: ATG_trTRa_XSP2: Attagene TRANS-FACTORIAL Multi-Species (XSP1) HepG2 Assay for turtle Thyroid Hormone Receptor, alpha (TRa) (AID 2283834);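 further: hits raise reporter mRNA over the DMSO baseline so AC50 marks activators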
In short: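 HepG2 cells transiently transfected with GAL4-UAS reporter units for chimeric turtle TRa-Gal4; mRNA measured 24 h after dosing by RT-PCR and capillary electrophoresis fluorescence, gain of signal fitted against DMSO.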

[4] = target: zebrafish Thyroid Hormone Receptor beta (TRb), thrb (gene 30607) (UniProt Q9PVE4); test: ATG_zfTRb_XSP2: Attagene TRANS-FACTORIAL Multi-Species (XSP1) HepG2 Assay for zebrafish Thyroid Hormone Receptor beta (TRb) (AID 2283836)
In short: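 Reporter transcripts were measured by RT-PCR with fluorescent primer extension and capillary electrophoresis, 24 h after chemical dosing of transiently transfected HepG2 cells. Activity was scored as upward signal versus DMSO baseline.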

[5] = target: human Thyroid hormone Receptor alpha (TRa), THRA (gene 7067) (UniProt P10827); test: ATG_hTRa_XSP2: Attagene TRANS-FACTORIAL Multi-Species (XSP2) HepG2 Assay for human Thyroid hormone Receptor alpha (TRa) (AID 2283838)
Sequence of human Thyroid hormone Receptor alpha (TRa), THRA (gene 7067) (P10827 whole entry, looked up, the tested form may be a part): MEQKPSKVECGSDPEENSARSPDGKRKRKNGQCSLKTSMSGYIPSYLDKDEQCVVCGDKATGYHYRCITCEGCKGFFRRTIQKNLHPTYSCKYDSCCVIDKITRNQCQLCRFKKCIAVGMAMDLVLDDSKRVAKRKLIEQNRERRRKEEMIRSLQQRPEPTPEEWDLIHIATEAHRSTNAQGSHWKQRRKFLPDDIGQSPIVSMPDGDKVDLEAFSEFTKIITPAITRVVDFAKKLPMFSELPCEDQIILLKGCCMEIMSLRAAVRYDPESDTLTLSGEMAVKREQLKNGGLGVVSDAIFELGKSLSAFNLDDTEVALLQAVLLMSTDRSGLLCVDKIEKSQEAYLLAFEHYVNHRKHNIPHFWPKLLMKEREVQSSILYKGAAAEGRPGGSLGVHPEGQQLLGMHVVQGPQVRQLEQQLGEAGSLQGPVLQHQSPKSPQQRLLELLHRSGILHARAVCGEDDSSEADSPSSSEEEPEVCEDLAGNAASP
In short: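 Gain-of-signal in reporter mRNA, relative to DMSO, after 24 h dosing of transfected HepG2; quantitation by RT-PCR fragment analysis on capillary electrophoresis.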

[6] = target: frog Thyroid hormone Receptor alpha (TRa), thra-a (gene 397942) (UniProt P15204); test: ATG_frTRa_XSP2: Attagene TRANS-FACTORIAL Multi-Species (XSP2) HepG2 Assay for frog Thyroid hormone Receptor alpha (TRa) (AID 2283839)
In short: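 HepG2 transiently transfected with multiplexed GAL4-UAS reporters driven by frog TRa-Gal4 chimeras; 24 h chemical exposure. Reporter mRNA quantified by RT-PCR, FAM labelling, HpaI digestion and capillary electrophoresis; gain of signal versus DMSO.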

PGR (gene 5241) = PGR (gene 5241) (UniProt P06401); test: TOX21_PR_LUC_Followup_Antagonist: Tox21 HEK293 Progesterone Receptor (PR) Antagonism Luciferase Follow-Up Assay (AID 2283938);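 further: curve fitted upward as signal gain over DMSO baseline despite antagonist label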
In short: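 HEK293-PR-A-luc cells, 3,000/well, preincubated 5 h at 37C before compound addition in DMSO; 16 h compound exposure at 37C. ONE-Glo luciferase luminescence read after 30 min at room temperature, fitted relative to DMSO baseline.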

IYD (gene 389434) = test: CCTE_GLTED_hIYD: CCTE's human Iodotyrosine Deiodinase (xIYD) Inhibition Assay, Great Lakes Toxicology and Ecology Division (GLTED) Lab (AID 2284317);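 further: cell-free human IYD enzyme made in baculovirus insect cells; iodide freed from monoiodotyrosine measured by cerium arsenite color change at 420 nm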
In short: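 Cell-free; baculovirus/insect-cell hIYD + MIT substrate + chemical, 3 h. Dowex column cleanup, then Ce4+/As3+ Sandell-Kolthoff read at A420 nm. Triplicate plates; normalized to 3-nitro-L-tyrosine (positive) and DMSO/NaOH (solvent).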

[7] = target: human AKT serine/threonine Kinase 1 (AKT1), AKT1 (gene 207) (UniProt P31749); test: NVS_ENZ_hAKT1: NovaScreen (NVS) Enzymatic Assay for human AKT serine/threonine Kinase 1 (AKT1) (AID 2283138)
Sequence of human AKT serine/threonine Kinase 1 (AKT1), AKT1 (gene 207) (P31749 whole entry, looked up): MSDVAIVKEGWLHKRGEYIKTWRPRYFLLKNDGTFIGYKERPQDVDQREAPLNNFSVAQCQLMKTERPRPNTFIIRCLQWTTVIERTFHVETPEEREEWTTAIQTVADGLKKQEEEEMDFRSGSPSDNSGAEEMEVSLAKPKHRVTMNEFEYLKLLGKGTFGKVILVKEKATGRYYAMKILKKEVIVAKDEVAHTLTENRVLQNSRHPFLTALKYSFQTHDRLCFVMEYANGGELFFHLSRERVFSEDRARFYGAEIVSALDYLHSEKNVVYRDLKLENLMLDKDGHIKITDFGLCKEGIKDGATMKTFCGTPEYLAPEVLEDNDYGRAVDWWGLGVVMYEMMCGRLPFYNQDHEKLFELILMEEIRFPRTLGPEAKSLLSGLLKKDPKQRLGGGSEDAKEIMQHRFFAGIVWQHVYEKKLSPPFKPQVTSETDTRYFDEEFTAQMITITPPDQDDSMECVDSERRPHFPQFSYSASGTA
In short: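 Fluorescence and mobility-shift readout of kinase activity, taken 1 h post-dosing in a cell-free format with recombinant protein. Primary screen at 25 uM in duplicate; hits (e.g. 30% inhibition) retested in concentration series topping at 50 uM.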

[8] = target: human Casein Kinase 1-delta (CK1D), CSNK1D (gene 1453) (UniProt P48730); test: NVS_ENZ_hCK1D: NovaScreen (NVS) Enzymatic Assay for human Casein Kinase 1-delta (CK1D) (AID 2283148)
Sequence of human Casein Kinase 1-delta (CK1D), CSNK1D (gene 1453) (P48730 whole entry, looked up): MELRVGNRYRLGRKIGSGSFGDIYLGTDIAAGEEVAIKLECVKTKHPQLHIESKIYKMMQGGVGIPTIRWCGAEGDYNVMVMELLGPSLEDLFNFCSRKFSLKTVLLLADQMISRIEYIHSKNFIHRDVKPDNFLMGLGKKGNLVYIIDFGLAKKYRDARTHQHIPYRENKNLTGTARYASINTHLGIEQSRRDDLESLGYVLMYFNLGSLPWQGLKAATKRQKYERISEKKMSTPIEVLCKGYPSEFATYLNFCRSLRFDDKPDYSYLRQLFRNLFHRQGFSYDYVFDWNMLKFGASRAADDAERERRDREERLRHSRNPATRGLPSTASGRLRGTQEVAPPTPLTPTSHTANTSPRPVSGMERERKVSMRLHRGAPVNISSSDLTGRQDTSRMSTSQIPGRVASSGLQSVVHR
In short: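 Recombinant human CK1-delta, cell-free; fluorescent substrate with electrophoretic mobility-shift separation of product, read 1 h after dosing. Single 25 uM duplicate screen, then concentration-response up to 50 uM; loss of signal vs DMSO.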

[9] = target: human Colony Stimulating Factor 1 Receptor (CSF1R), CSF1R (gene 1436) (UniProt P07333); test: NVS_ENZ_hCSF1R: NovaScreen (NVS) Enzymatic Assay for human Colony Stimulating Factor 1 Receptor (CSF1R) (AID 2283150)
In short: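 Compounds screened in duplicate at 25 uM, then concentration-response (top 50 uM) for those passing threshold such as 30% inhibition; recombinant CSF1R activity measured 1 h post-dosing via fluorescent substrate/product mobility-shift separation, loss of signal versus DMSO.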

[10] = target: human FYN Proto-Oncogene, Src family Tyrosine Kinase (Fyn), FYN (gene 2534) (UniProt P06241); test: NVS_ENZ_hFyn: NovaScreen (NVS) Enzymatic Assay for human FYN Proto-Oncogene, Src family Tyrosine Kinase (Fyn) (AID 2283161)
In short: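 Cell-free kinase activity read by fluorescence after mobility-shift separation of substrate and product, 1 h post-dose. Initial single concentration 25 uM in duplicate, then concentration-response follow-up; DMSO baseline.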

[11] = target: Tyrosine-protein phosphatase non-receptor type 11 (Homo sapiens) (UniProt Q06124); test: NVS_ENZ_hPTPN11: NovaScreen (NVS) Enzymatic Assay for human Protein Tyrosine Phosphatase Non-receptor Type 11 (PTPN11) (AID 2283202)
In short: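 Compounds first tested in duplicate at 25 uM; those reaching ~30% inhibition rerun in singleton concentration-response, top 50 uM. Phosphatase activity measured after 0.5 h by fluorescence with mobility-shift separation, relative to DMSO.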

[12] = target: Tyrosine-protein phosphatase non-receptor type 13 (Homo sapiens) (UniProt Q12923); test: NVS_ENZ_hPTPN13: NovaScreen (NVS) Enzymatic Assay for human Protein Tyrosine Phosphatase Non-receptor Type 13 (PTPN13) (AID 2283205)
In short: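 Screened first at a single 25 uM in duplicate; compounds passing the threshold (e.g. 30% inhibition) were rerun in concentration series, top 50 uM. Recombinant enzyme, fluorescent substrate, mobility-shift separation, 0.5 h read. Data fitted as inhibition relative to DMSO.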

[13] = target: human Vascular Endothelial Growth Factor Receptor 3 (VEGFR3), FLT4 (gene 2324) (UniProt P35916); test: NVS_ENZ_hVEGFR3: NovaScreen (NVS) Enzymatic Assay for human Vascular Endothelial Growth Factor Receptor 3 (VEGFR3) (AID 2283229)
Sequence of human Vascular Endothelial Growth Factor Receptor 3 (VEGFR3), FLT4 (gene 2324) (P35916 whole entry, looked up): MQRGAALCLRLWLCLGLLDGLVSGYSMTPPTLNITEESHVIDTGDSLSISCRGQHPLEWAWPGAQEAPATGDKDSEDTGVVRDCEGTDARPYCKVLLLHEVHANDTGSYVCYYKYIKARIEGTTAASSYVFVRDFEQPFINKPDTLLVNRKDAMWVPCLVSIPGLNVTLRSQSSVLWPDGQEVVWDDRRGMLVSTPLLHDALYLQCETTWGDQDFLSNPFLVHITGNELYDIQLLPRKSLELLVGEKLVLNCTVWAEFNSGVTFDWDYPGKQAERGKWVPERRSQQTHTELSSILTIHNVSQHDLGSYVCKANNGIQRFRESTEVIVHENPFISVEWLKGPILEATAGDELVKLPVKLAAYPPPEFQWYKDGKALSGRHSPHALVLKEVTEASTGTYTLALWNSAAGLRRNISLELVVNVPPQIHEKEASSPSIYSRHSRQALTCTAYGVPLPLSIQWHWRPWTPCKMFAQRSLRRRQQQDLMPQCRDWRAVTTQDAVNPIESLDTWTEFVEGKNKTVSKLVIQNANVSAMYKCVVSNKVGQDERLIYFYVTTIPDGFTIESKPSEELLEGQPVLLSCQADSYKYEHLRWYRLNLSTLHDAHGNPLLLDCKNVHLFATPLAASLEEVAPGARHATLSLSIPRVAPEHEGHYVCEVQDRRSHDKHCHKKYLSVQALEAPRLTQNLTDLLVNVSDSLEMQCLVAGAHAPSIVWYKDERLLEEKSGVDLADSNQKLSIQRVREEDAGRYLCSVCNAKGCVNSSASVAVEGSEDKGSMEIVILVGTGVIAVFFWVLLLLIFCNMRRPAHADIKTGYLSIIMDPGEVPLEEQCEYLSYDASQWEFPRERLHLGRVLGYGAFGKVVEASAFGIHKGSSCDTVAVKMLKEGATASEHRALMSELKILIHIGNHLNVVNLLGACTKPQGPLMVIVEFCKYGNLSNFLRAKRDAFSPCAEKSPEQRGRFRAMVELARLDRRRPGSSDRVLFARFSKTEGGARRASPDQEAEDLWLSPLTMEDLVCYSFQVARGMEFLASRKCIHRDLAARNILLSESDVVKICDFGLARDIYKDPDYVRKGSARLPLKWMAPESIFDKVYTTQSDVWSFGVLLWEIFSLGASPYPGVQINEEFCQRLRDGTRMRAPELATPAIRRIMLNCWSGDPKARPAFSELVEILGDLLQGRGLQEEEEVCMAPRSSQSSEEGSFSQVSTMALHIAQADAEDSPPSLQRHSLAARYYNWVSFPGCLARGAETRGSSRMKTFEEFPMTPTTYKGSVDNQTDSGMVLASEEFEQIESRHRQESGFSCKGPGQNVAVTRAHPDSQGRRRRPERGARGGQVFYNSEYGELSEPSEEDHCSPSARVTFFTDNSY
In short: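 Chemicals first run in duplicate at 25 uM, with actives re-tested in concentration series to a top of 50 uM. Recombinant VEGFR3 activity measured after 1 h via fluorescence with mobility-shift product separation; inhibition fitted relative to DMSO.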

[14] = target: human Vascular Endothelial Growth Factor Receptor 2 (VEGFR2), KDR (gene 3791) (UniProt P35968); test: NVS_ENZ_hVEGFR2: NovaScreen (NVS) Enzymatic Assay for human Vascular Endothelial Growth Factor Receptor 2 (VEGFR2) (AID 2283230)
In short: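 Cell-free recombinant VEGFR2 kinase, fluorescent substrate with electrophoretic mobility-shift separation; read 1 h after dosing. Screened at 25 uM in duplicate, hits to concentration-response up to 50 uM; loss-of-signal versus DMSO.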

[15] = target: sheep Cyclooxygenase-2 (Cox2), PTGS2 (gene 443460) (UniProt P79208); test: NVS_ENZ_oCOX2: NovaScreen (NVS) Enzymatic Assay for sheep Cyclooxygenase-2 (Cox2) (AID 2283231)
Sequence of sheep Cyclooxygenase-2 (Cox2), PTGS2 (gene 443460) (P79208 whole entry, looked up): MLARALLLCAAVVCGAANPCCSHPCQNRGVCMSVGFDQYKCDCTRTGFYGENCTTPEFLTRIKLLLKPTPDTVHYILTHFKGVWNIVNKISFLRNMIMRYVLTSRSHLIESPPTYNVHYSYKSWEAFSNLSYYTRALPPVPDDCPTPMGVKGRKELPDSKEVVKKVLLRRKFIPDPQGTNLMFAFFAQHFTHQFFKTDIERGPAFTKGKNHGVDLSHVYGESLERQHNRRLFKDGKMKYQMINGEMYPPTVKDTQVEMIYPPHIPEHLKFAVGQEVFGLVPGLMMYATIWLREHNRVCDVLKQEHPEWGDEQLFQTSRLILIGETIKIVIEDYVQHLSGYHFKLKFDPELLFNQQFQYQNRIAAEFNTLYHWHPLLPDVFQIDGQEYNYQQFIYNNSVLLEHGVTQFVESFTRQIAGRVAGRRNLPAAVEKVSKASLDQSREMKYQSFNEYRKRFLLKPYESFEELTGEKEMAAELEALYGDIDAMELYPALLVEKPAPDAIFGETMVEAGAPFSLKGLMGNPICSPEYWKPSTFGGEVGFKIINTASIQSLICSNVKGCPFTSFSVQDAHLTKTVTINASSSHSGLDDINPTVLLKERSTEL
In short: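 Compounds were first run at 25 uM in duplicate against tissue-extracted ovine COX-2; those passing a preset inhibition threshold went to singleton concentration-response testing with a 50 uM maximum. Read-out: absorbance at 0.66 hour.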

[16] = target: rat Constitutive Nitric Oxide Synthase (CNOS), Nos1 (gene 24598) (UniProt P29476); test: NVS_ENZ_rCNOS: NovaScreen (NVS) Enzymatic Assay for rat Constitutive Nitric Oxide Synthase (CNOS) (AID 2283236)
In short: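 Single 25 uM duplicate screen, then concentration series to 50 uM for chemicals meeting threshold. Rat brain membrane-derived CNOS activity detected radiometrically by filtration and scintillation counting, 1 h after compound addition; DMSO as baseline.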

[17] = read-out: Nuclear factor NF-kappa-B p105 subunit (Homo sapiens) (UniProt P19838); test: LTEA_HepaRG_NFKB1: Life Technologies and Expression Analysis (LTEA) Assay for Nuclear Factor Kappa B Subunit 1 (NFKB1) using HepaRG (AID 2283521; active means hit-call score of the fitted dose curve at least 0.9, where 1 is the maximum; inactive means score below 0.9;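 further: differentiated human HepaRG liver cells in serum-free induction medium; TaqMan qRT-PCR transcript normalised to ACTB GAPDH and POLR2A housekeeping genes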); settings: mRNA level, 48 h; actives raise or lower the signal
In short: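 Human HepaRG cells receive eight half-log concentrations, highest 100 uM, for 48 h. NFKB1 expression is then quantified by qRT-PCR and analysed for up- or down-regulation relative to 0.5% DMSO vehicle.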

[18] = target: human Matrix Metalloproteinase-2 (MMP2), MMP2 (gene 4313) (UniProt P08253); test: NVS_ENZ_hMMP2: NovaScreen (NVS) Enzymatic Assay for human Matrix Metalloproteinase-2 (MMP2) (AID 2283184)
Sequence of human Matrix Metalloproteinase-2 (MMP2), MMP2 (gene 4313) (P08253 whole entry, looked up): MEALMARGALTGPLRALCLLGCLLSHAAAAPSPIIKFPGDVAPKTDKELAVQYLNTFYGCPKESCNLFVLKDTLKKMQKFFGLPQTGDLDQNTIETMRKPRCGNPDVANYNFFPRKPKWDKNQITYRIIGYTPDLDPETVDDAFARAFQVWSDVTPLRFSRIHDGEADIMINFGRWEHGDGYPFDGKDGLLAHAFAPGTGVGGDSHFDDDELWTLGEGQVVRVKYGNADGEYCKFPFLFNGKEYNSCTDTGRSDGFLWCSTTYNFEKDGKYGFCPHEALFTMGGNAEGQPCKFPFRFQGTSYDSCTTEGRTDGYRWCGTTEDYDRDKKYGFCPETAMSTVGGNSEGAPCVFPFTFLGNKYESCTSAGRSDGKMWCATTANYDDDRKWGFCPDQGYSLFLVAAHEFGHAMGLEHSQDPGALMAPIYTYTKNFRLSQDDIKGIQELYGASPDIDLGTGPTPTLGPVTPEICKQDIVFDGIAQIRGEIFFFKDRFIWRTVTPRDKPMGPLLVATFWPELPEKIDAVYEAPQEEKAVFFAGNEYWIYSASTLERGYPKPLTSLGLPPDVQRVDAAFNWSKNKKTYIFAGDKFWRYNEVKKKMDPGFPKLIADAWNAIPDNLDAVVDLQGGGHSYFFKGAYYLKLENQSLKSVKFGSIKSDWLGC
In short: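 Compounds first screened in duplicate at a single 25 uM, with actives followed up in concentration series. Recombinant human MMP2 cleaves a fluorogenic substrate; fluorescence taken at 1 h, inhibition fitted relative to DMSO.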

Measured: AC50

Sequence of Nuclear factor NF-kappa-B p105 subunit (Homo sapiens) (P19838 whole entry, looked up): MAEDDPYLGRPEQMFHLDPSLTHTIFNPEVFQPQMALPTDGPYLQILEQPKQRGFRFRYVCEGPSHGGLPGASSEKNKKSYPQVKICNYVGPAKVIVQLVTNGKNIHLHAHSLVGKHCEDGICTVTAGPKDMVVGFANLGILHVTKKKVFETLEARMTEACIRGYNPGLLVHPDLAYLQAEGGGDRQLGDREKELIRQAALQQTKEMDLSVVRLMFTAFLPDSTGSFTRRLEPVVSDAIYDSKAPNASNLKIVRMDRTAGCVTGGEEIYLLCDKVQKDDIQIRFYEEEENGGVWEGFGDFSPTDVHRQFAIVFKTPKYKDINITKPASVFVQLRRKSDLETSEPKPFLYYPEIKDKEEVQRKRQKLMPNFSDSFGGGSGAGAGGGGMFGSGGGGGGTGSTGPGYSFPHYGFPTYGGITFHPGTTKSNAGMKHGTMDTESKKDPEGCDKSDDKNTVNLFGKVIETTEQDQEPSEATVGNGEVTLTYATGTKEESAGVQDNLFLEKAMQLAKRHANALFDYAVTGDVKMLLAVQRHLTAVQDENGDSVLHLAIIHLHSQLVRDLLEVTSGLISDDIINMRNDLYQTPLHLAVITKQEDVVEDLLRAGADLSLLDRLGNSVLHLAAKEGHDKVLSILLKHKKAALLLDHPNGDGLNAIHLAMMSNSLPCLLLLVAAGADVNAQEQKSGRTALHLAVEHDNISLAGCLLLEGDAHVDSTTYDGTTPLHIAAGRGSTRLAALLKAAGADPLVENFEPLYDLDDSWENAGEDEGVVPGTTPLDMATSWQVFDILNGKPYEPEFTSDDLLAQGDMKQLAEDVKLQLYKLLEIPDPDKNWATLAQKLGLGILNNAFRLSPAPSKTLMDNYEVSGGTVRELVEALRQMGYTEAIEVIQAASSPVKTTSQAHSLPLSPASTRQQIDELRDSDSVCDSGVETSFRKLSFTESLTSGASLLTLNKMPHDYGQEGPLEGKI

CC(C)(c1cc(Cl)c(O)c(Cl)c1)c1cc(Cl)c(O)c(Cl)c1
active: [1] 2.8 µM | [2] 5.92 µM | PGR (gene 5241) 17.2 µM | IYD (gene 389434) 100 µM
inactive: [3] | [4] | [5] | [6]

O=[N+]([O-])c1ccc(Cl)cc1
inactive: [7] | [8] | [9] | [10] | [11] | [12] | [13] | [14] | [15] | [16] | [17]

Cc1cc(C)c(C2=C(OC(=O)CC(C)(C)C)C3(CCCC3)OC2=O)c(C)c1
inactive: [18]
